Test results: PubChem BioAssay (NCATS)
Records with an inconclusive call do not appear. The source made the active and inactive calls. Calls follow the shape of the dose curve; as a rule, active = well fitted curve in the direction sought with a large enough effect; inconclusive = small, poorly fitted or top-dose-only effect, or another doubt; inactive = no such curve, though single readings can be large; an effect the other way counts as inactive or inconclusive.

Tests used:
KB-3-1 = test: Cytotoxic Profiling of Annotated Libraries Using Quantitative High-Throughput Screening (AID 1296008); conditions: Five cell lines viability, CellTiter-Glo ATP luminescence, 48-72 h; max response: hits give low values; also: nearly all actives have a fitted effect of over 60% in size; as to max response: % is scaled to controls: 0 for no effect and ±100 for the full control effect
Method in brief: (§1)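 Compounds were pin-transferred onto cells and incubated 48 or 72 hr at 37 degree Celsius, 95% humidity. CellTiter-Glo was added, plates sat 10 min at room temperature, then ATP-coupled luminescence was imaged as the viability read-out.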

NIH3T3 = test: as above; conditions: Five cell lines viability, CellTiter-Glo ATP luminescence, 48-72 h; max response: hits give low values
Method in brief: as §1

HACAT = test: qHTS assay to identify novel small-molecules to repurpose for Merkel cell carcinoma treatment (AID 1296009); conditions: MCC and control cell lines, CellTiter-Glo viability, 72 h; at 44.8 µM (top of the series) unless noted; also: nearly all actives have a fitted effect of over 60% in size
Method in brief: (§2)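 qHTS format: cells treated with library compounds in DMSO across 8 (NPC) or 11 (MIPE) concentrations. Readout after 72 hr at 37 degree celsius was CellTiter-Glo luminescence.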

HEK293T [1] = test: as above; conditions: MCC and control cell lines, CellTiter-Glo viability, 72 h; series mostly up to 44.8 µM
Method in brief: as §2

C33A = test: Primary qHTS to identify gynecologic anti-cancer compounds using libraries of approved drugs and bioactive compounds (AID 1345084); conditions: Gynecologic cancer cell panel viability, ATPlite luminescence, 48 h; series mostly up to 57.5 µM; also: % is scaled to controls: 0 for no effect and ±100 for the full control effect; nearly all actives have a fitted effect of over 55% in size
Method in brief: (§3)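 Cells, 1,000 per well, plated 16 h, then exposed 48 h at 37 C to compounds. Viability by ATPlite luminescence after 15 min at room temperature.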

CAOV3 = test: as above; conditions: Gynecologic cancer cell panel viability, ATPlite luminescence, 48 h; series mostly up to 57.5 µM
Method in brief: as §3

CASKI = test: as above; conditions: Gynecologic cancer cell panel viability, ATPlite luminescence, 48 h; series mostly up to 57.5 µM
Method in brief: as §3

Es-2 = test: as above; conditions: Gynecologic cancer cell panel viability, ATPlite luminescence, 48 h; series mostly up to 57.5 µM
Method in brief: as §3

HeLa = test: as above; conditions: Gynecologic cancer cell panel viability, ATPlite luminescence, 48 h; series mostly up to 57.5 µM
Method in brief: as §3

Hek293T [2] = test: as above; conditions: Gynecologic cancer cell panel viability, ATPlite luminescence, 48 h, control line for the selectivity index; series mostly up to 57.5 µM
Method in brief: as §3

JEG-3 = test: as above; conditions: Gynecologic cancer cell panel viability, ATPlite luminescence, 48 h; series mostly up to 57.5 µM
Method in brief: as §3

OV90 = test: as above; conditions: Gynecologic cancer cell panel viability, ATPlite luminescence, 48 h; series mostly up to 57.5 µM
Method in brief: as §3

PA-1 = test: as above; conditions: Gynecologic cancer cell panel viability, ATPlite luminescence, 48 h; series mostly up to 57.5 µM
Method in brief: as §3

O=C1[C@H](O[C@@H]2O[C@H](CO)[C@@H](O)[C@H](O)[C@H]2O)Oc2ccccc2N1O
inactive: max response (KB-3-1) 3.12% | max response (NIH3T3) 0.0797% | outcome (HACAT) | Potency (HEK293T [1]) | Potency (C33A) | Potency (CAOV3) | Potency (CASKI) | Potency (Es-2) | Potency (HeLa) | Potency (Hek293T [2]) | Potency (JEG-3) | Potency (OV90) | Potency (PA-1)

CC1=CC(=O)CC(C)(C)C1(O)CCC(C)O (centres undefined)
inactive: outcome (KB-3-1) | max response (NIH3T3) 2.02% | outcome (HACAT) | Potency (HEK293T [1]) | Potency (C33A) | Potency (CAOV3) | Potency (CASKI) | Potency (Es-2) | Potency (HeLa) | Potency (Hek293T [2]) | Potency (JEG-3) | Potency (OV90) | Potency (PA-1)

CC(=O)c1c(O)cc2cccc3c2c1CC(C)(O)O3 (centres undefined)
inactive: max response (KB-3-1) 4.55% | max response (NIH3T3) -0.44% | outcome (HACAT) | Potency (HEK293T [1]) | Potency (C33A) | Potency (CAOV3) | Potency (CASKI) | Potency (Es-2) | Potency (HeLa) | Potency (Hek293T [2]) | Potency (JEG-3) | Potency (OV90) | Potency (PA-1)

CC(C)c1cc2c(c(O)c1O[C@@H]1O[C@H](CO)[C@@H](O)[C@H](O)[C@H]1O)CC1(O)CCC(O)C(C)(C)C1CC2 (some centres undefined)
inactive: max response (KB-3-1) 2.46% | max response (NIH3T3) 0.487% | outcome (HACAT) inactive [at 17.4 µM] | Potency (HEK293T [1]) | Potency (C33A) | Potency (CAOV3) | Potency (CASKI) | Potency (Es-2) | Potency (HeLa) | Potency (Hek293T [2]) | Potency (JEG-3) | Potency (OV90) | Potency (PA-1)

C[C@@H]1CC[C@]2(C)C(C[C@@H](O)[C@H](O)[C@]23CO3)[C@@]1(C)CCc1ccoc1 (some centres undefined)
inactive: max response (KB-3-1) 7.33% | max response (NIH3T3) -3.46% | outcome (HACAT) | Potency (HEK293T [1]) | Potency (C33A) | Potency (CAOV3) | Potency (CASKI) | Potency (Es-2) | Potency (HeLa) | Potency (Hek293T [2]) | Potency (JEG-3) | Potency (OV90) | Potency (PA-1)

CC(=O)OC[C@]12[C@H](OC(C)=O)C(=O)[C@@H]3[C@@H](OC(C)=O)[C@@]14O[C@@]3(C)COC(=O)c1cccnc1[C@@H](C)[C@H](C)C(=O)O[C@@H]([C@H](OC(C)=O)[C@@H]2OC(C)=O)[C@]4(C)O
inactive: outcome (KB-3-1) | max response (NIH3T3) -8.22% | outcome (HACAT) inactive [at 17.4 µM] | Potency (HEK293T [1]) | Potency (C33A) | Potency (CAOV3) | Potency (CASKI) | Potency (Es-2) | Potency (HeLa) | Potency (Hek293T [2]) | Potency (JEG-3) | Potency (OV90) | Potency (PA-1)

CCC(CC)n1ccc2c(C(=O)NCc3c(C)cc(C)[nH]c3=O)cc(C#N)cc21
inactive: max response (KB-3-1) 2.42% | max response (NIH3T3) -0.643% | outcome (HACAT) | Potency (HEK293T [1]) | Potency (C33A) | Potency (CAOV3) | Potency (CASKI) | Potency (Es-2) | Potency (HeLa) | Potency (Hek293T [2]) | Potency (JEG-3) | Potency (OV90) | Potency (PA-1)

CC(C)=CCC/C(C)=C/CC/C(C)=C/CC[C@]1(C)CCc2cc(O)cc(C)c2O1
inactive: max response (KB-3-1) 1.67% | max response (NIH3T3) 1.13% | outcome (HACAT) inactive [at 17.4 µM] | Potency (HEK293T [1]) | Potency (C33A) | Potency (CAOV3) | Potency (CASKI) | Potency (Es-2) | Potency (HeLa) | Potency (Hek293T [2]) | Potency (JEG-3) | Potency (OV90) | Potency (PA-1)

C[C@H](NCc1ccc(OCc2ccccc2F)cc1)C(N)=O
inactive: max response (KB-3-1) -7.57% | max response (NIH3T3) 1.69% | outcome (HACAT) | Potency (HEK293T [1]) | Potency (C33A) | Potency (CAOV3) | Potency (CASKI) | Potency (Es-2) | Potency (HeLa) | Potency (Hek293T [2]) | Potency (JEG-3) | Potency (OV90) | Potency (PA-1)

C[C@@H]1CC[C@]2(C(=O)O)CC[C@]3(C)C(=CCC4[C@]5(C)C(CC[C@]43C)C(C)(C)[C@@H](O)[C@H](O)[C@@H]5O)C2[C@]1(C)O (some centres undefined)
inactive: outcome (KB-3-1) | max response (NIH3T3) -3.49% | outcome (HACAT) inactive [at 17.4 µM] | Potency (HEK293T [1]) | Potency (C33A) | Potency (CAOV3) | Potency (CASKI) | Potency (Es-2) | Potency (HeLa) | Potency (Hek293T [2]) | Potency (JEG-3) | Potency (OV90) | Potency (PA-1)

CC1(C)CC[C@]2(C(=O)O)CC[C@]3(C)C(=CCC4[C@@]5(C)C[C@H](O)[C@H](O[C@@H]6OC[C@H](O)[C@H](O)[C@H]6O)[C@@](C)(CO)C5CC[C@]43C)[C@@H]2C1 (some centres undefined)
inactive: outcome (KB-3-1) | max response (NIH3T3) 2.89% | outcome (HACAT) inactive [at 17.4 µM] | Potency (HEK293T [1]) | Potency (C33A) | Potency (CAOV3) | Potency (CASKI) | Potency (Es-2) | Potency (HeLa) | Potency (Hek293T [2]) | Potency (JEG-3) | Potency (OV90) | Potency (PA-1)

COc1cc(O[C@@H]2O[C@H](CO)[C@@H](O)[C@H](O)[C@H]2O)c(CCC(=O)OC[C@H]2O[C@@H](Oc3cc(OC)c(C4OC(=O)C(C)(O)C4O)cc3CCC(=O)O)[C@H](O)[C@@H](O)[C@@H]2O)cc1C1OC(=O)C(C)(O)C1O (some centres undefined)
inactive: max response (KB-3-1) 9.44% | max response (NIH3T3) -2.47% | outcome (HACAT) inactive [at 9.27 µM] | outcome (HEK293T [1]) inactive [at 9.27 µM] | activity change, negative = cytotoxicity (C33A) -6.26% [at 11.6 µM] | activity change, negative = cytotoxicity (CAOV3) -7.94% [at 11.6 µM] | activity change, negative = cytotoxicity (CASKI) -4.91% [at 11.6 µM] | activity change, negative = cytotoxicity (Es-2) 12.3% [at 11.6 µM] | activity change, negative = cytotoxicity (HeLa) 22.8% [at 11.6 µM] | activity change, negative = cytotoxicity (Hek293T [2]) -1.4% [at 11.6 µM] | activity change, negative = cytotoxicity (JEG-3) -12.6% [at 11.6 µM] | activity change, negative = cytotoxicity (OV90) -1.59% [at 11.6 µM] | activity change, negative = cytotoxicity (PA-1) -4.41% [at 11.6 µM]

C=C1CCC2C(C)(CO[C@@H]3O[C@H](CO)[C@@H](O)[C@H](O)[C@H]3O)C(O)CCC2(C)C1C(=O)CC1=CCOC1=O (some centres undefined)
inactive: max response (KB-3-1) 4.59% | max response (NIH3T3) 1.1% | outcome (HACAT) inactive [at 17.4 µM] | Potency (HEK293T [1]) | Potency (C33A) | Potency (CAOV3) | Potency (CASKI) | Potency (Es-2) | Potency (HeLa) | Potency (Hek293T [2]) | Potency (JEG-3) | Potency (OV90) | Potency (PA-1)
